Screen size: about 57,000 […]; about 3,700 (6.5%) were called active. No stated cut-off is given here; in the data, active = GI50 up to about 1.1 µM and inactive = higher. Not all results are given here. Potency and affinity values are given separately.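 Briefly, cells in 96-well plates were exposed to five compound concentrations for 48 h, and endpoints were estimated by linear interpolation. GI50 = concentration required for 50% inhibition of growth.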

The test has as its system ACHN. Nature of the test: NCI tumour cell line growth inhibition, 48 h.
As for CISPLATIN, CHEMBL11359, the GI50 amounted to 1.22 µM. The same measure for “cis-Bis[[(trimethylsilyl)methyl]amino]tetrachloroplatinum(IV), CHEMBL2146191”: 6.25 µM. For “[Bis(aminomethyl)dimethylsilane]dichloroplatinum (II), CHEMBL2146201” the value was 12.6 µM; for “[Bis(aminomethyl)tetramethylenesilane]dichloropaltinum(II), CHEMBL2146205”, 12.3 µM; for “[Bis(aminomethyl)pentamethylenesilane]dichloropaltinum(II), CHEMBL2146202”, 1.63 µM.

Substance “mu-(1,7-nanodiamine-N,N')bis-(cis-aminedichloroplatimum (II)), CHEMBL2146215” gave a GI50 of 27.8 µM. For “[Bis(aminomethyl)ethylmethylsilane]tetrachloroplatinum(IV), CHEMBL2146192” the value was 2.67 µM.

Consider “[Bis(aminomethyl)pentamethylenesilane]tetrachloropaltinum(IV), CHEMBL2146204”, for which the GI50 stood at 1.79 µM. “[Bis(aminomethyl)tetramethylenesilane]tetrachloropaltinum(IV), CHEMBL2146189” showed a GI50 of 3.69 µM. “[Bis(aminomethyl)dimethylsilane]tetrachloroplatinum(IV), CHEMBL2146190” yielded a GI50 of 4.84 µM.

On to “[Bis(aminomethyl)diethylsilane]tetrachloroplatinum(IV), CHEMBL2146203”, for which the GI50 stood at 2.99 µM.

The record behind these values is ChEMBL document CHEMBL1201862, “PubChem BioAssay data set” (2004).
